# Of roughly 7,900 targets only a part is listed; those with a hit were picked by preference. About 0.6% of all pairs of compound and target were hits.
# What was measured:
# Test in all cases: log2 fold change, soluble protein after heating vs DMSO (PISA); higher = thermal stabilisation; K562 cells, 10 uM, 30 min; active = over 0.2 and 3.5 SD of the protein, either way, in both replicates (recomputed)
# IRAK-1-4 Inhibitor I = compound: C1COCCN1CCN2C3=CC=CC=C3N=C2NC(=O)C4=CC(=CC=C4)[N+](=O)[O-] [IRAK-1-4 Inhibitor I]
# Method in brief: (§1)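 Soluble protein was quantified by TMTpro 16plex LC-MS/MS after channel sums were equalised. It was obtained as the supernatant after 21,000xg for 90 min from pooled aliquots of K562 cells (2×10^6 cells/mL, 10 μM compound, 30 min) heated for 3 min across 48°C-58°C and extracted in PBS with 0.5% NP-40 at 4°C. Thermal stability values are relative to control samples and come from duplicates. They are given as log2 fold changes.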
# ibrutinib = compound: C=CC(=O)N1CCC[C@@H](n2nc(-c3ccc(Oc4ccccc4)cc3)c3c(N)ncnc32)C1 [ibrutinib]
# Method in brief: as §1
# [1] = compound: CC(=O)c1cnc2ccc(-c3cc(Cl)c(O)c(Cl)c3)nc2c1N[C@H]1CC[C@H](CN(C)C)CC1
# Method in brief: as §1
# ralimetinib = compound: CC(C)(C)Cn1c(N)nc2ccc(-c3[nH]c(C(C)(C)C)nc3-c3ccc(F)cc3)nc21 [ralimetinib]
# Method in brief: as §1
# [2] = compound: CC(C)(O)CC(=O)NCCn1ccc2ncnc(Nc3ccc(Oc4cccc(C(F)(F)F)c4)c(Cl)c3)c21
# Method in brief: as §1
# [3] = compound: CC(C)C1=C2N=C(C=C(N2N=C1)NCC3=CC=CC=C3)NCCCCCCN
# Method in brief: as §1
# [4] = compound: CC(C)C[C@@H](C=O)NC(=O)[C@H](CC(C)C)NC(=O)[C@H](CC(C)C)NC(=O)OCc1ccccc1
# Method in brief: as §1
# pinometostat = compound: CC(C)N(C[C@H]1O[C@@H](n2cnc3c(N)ncnc32)[C@H](O)[C@@H]1O)[C@H]1C[C@@H](CCc2nc3cc(C(C)(C)C)ccc3[nH]2)C1 [pinometostat]
# Method in brief: as §1
# [5] = compound: CC1=C(C(CC(=O)N1)C2=CC=C(C=C2)C(F)(F)F)C(=O)NC3=C(C=C4C(=C3)C=NN4)F
# Method in brief: as §1
# [6] = compound: CC1=C(C2=C(C=C1)C(=O)C3=CC=CC=C3N2CCCN)C
# Method in brief: as §1
# [7] = compound: CC1=C(C=C(C=C1)NC(=O)C2=CC(=CC=C2)C(C)(C)C#N)NC3=CC4=C(C=C3)N=CN(C4=O)C
# Method in brief: as §1
# [8] = compound: CC1=C(C=C(C=C1)NC(=O)C2=CC(=CC=C2)N(C)C)NC(=O)C3=CC=C(C=C3)O
# Method in brief: as §1
# [9] = compound: CC1=CC=C(C=C1)SC2=C3C=C(SC3=CN=C2)C(=O)N
# Method in brief: as §1
# [10] = compound: CC1=NC(=CC=C1)C2=C(N=C(N2)C(C)(C)C)C3=CC4=NC=CN=C4C=C3
# Method in brief: as §1
# Nexturastat A = compound: CCCCN(Cc1ccc(C(=O)NO)cc1)C(=O)Nc1ccccc1 [Nexturastat A]
# Method in brief: as §1
# vemurafenib = compound: CCCS(=O)(=O)Nc1ccc(F)c(C(=O)c2c[nH]c3ncc(-c4ccc(Cl)cc4)cc23)c1F [vemurafenib]
# Method in brief: as §1
# [11] = compound: CCCS(=O)(=O)Nc1ccc(F)c(C(=O)c2c[nH]c3ncc(Cl)cc23)c1F
# Method in brief: as §1
# [12] = compound: CCCc1cc(C)[nH]c(=O)c1CNC(=O)c1cc(-c2ccnc(N3CCN(C)CC3)c2)cc2c1cnn2C(C)C
# Method in brief: as §1
# givinostat = compound: CCN(CC)Cc1ccc2cc(COC(=O)Nc3ccc(C(=O)NO)cc3)ccc2c1 [givinostat]
# Method in brief: as §1
# barasertib = compound: CCN(CCCOc1ccc2c(Nc3cc(CC(=O)Nc4cccc(F)c4)[nH]n3)ncnc2c1)CCOP(=O)(O)O [barasertib]
# Method in brief: as §1
# Sequence of UniProt Q9H2G2 (Q9H2G2 whole entry, looked up): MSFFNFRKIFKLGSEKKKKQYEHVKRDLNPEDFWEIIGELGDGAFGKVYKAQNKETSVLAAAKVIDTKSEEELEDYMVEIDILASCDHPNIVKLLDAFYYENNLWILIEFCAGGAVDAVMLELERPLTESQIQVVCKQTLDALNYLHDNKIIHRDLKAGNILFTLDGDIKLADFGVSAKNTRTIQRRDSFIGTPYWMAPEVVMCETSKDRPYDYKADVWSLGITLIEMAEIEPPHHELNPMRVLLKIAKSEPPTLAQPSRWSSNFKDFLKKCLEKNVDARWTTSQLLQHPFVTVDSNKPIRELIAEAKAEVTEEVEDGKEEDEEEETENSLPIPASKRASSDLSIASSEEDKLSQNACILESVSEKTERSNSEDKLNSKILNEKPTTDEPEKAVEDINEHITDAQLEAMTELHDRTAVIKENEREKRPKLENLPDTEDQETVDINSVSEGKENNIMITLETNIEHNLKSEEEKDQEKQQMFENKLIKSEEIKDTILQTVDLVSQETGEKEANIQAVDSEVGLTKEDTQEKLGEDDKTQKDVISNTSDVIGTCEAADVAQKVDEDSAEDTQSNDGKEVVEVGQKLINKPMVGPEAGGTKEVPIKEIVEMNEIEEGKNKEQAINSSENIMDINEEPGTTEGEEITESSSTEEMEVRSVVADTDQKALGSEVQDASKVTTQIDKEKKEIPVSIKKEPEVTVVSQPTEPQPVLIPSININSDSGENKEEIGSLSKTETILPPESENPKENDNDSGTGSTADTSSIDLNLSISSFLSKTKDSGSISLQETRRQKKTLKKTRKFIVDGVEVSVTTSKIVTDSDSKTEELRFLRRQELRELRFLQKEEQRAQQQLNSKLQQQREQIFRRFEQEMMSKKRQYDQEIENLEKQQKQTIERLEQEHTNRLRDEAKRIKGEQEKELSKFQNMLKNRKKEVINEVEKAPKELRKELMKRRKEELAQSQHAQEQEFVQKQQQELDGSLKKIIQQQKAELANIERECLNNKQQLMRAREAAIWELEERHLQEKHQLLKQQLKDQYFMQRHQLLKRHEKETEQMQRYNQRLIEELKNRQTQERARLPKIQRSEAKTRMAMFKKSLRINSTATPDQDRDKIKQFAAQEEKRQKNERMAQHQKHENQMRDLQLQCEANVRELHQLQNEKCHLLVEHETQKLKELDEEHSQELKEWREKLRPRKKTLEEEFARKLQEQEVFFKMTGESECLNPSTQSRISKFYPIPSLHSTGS
# Sequence of UniProt Q96CQ1 (Q96CQ1 whole entry, looked up): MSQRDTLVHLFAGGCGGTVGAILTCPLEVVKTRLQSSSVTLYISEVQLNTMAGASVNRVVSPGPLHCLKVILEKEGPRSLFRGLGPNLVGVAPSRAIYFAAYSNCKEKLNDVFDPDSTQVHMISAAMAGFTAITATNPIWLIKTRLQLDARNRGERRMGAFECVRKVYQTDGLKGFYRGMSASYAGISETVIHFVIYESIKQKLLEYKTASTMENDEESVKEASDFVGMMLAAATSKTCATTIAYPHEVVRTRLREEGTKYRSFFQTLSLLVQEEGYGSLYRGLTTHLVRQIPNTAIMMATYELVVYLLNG
# Sequence of UniProt Q15526 (Q15526 whole entry, looked up): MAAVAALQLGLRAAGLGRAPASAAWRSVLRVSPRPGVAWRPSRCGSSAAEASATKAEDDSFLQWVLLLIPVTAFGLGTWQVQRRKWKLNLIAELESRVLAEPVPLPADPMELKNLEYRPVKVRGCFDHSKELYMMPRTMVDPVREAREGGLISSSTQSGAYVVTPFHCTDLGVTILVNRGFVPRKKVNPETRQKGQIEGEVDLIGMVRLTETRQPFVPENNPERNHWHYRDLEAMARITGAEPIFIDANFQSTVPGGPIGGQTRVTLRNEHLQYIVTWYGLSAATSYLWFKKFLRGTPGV
# Sequence of UniProt Q13586 (Q13586 whole entry, looked up): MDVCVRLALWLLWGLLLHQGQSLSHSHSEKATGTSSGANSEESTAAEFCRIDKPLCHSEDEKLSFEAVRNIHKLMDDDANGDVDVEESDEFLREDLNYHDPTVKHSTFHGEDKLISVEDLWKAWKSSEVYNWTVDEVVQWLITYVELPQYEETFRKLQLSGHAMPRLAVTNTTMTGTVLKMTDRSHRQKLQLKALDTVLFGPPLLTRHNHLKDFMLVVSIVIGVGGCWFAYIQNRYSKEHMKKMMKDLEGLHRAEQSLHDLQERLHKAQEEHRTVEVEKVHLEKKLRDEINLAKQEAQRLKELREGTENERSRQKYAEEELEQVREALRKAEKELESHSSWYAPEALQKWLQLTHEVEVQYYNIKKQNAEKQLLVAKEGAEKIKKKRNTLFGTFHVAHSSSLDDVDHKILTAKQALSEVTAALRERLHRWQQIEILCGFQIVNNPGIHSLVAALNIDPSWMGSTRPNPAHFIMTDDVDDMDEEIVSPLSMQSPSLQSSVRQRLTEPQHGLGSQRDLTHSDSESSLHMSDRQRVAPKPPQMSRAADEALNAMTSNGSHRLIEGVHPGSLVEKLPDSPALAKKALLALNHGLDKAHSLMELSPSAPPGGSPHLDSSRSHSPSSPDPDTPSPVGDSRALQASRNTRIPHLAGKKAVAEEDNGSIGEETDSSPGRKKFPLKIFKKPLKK
# Sequence of UniProt Q6YHU6 (Q6YHU6 whole entry, looked up): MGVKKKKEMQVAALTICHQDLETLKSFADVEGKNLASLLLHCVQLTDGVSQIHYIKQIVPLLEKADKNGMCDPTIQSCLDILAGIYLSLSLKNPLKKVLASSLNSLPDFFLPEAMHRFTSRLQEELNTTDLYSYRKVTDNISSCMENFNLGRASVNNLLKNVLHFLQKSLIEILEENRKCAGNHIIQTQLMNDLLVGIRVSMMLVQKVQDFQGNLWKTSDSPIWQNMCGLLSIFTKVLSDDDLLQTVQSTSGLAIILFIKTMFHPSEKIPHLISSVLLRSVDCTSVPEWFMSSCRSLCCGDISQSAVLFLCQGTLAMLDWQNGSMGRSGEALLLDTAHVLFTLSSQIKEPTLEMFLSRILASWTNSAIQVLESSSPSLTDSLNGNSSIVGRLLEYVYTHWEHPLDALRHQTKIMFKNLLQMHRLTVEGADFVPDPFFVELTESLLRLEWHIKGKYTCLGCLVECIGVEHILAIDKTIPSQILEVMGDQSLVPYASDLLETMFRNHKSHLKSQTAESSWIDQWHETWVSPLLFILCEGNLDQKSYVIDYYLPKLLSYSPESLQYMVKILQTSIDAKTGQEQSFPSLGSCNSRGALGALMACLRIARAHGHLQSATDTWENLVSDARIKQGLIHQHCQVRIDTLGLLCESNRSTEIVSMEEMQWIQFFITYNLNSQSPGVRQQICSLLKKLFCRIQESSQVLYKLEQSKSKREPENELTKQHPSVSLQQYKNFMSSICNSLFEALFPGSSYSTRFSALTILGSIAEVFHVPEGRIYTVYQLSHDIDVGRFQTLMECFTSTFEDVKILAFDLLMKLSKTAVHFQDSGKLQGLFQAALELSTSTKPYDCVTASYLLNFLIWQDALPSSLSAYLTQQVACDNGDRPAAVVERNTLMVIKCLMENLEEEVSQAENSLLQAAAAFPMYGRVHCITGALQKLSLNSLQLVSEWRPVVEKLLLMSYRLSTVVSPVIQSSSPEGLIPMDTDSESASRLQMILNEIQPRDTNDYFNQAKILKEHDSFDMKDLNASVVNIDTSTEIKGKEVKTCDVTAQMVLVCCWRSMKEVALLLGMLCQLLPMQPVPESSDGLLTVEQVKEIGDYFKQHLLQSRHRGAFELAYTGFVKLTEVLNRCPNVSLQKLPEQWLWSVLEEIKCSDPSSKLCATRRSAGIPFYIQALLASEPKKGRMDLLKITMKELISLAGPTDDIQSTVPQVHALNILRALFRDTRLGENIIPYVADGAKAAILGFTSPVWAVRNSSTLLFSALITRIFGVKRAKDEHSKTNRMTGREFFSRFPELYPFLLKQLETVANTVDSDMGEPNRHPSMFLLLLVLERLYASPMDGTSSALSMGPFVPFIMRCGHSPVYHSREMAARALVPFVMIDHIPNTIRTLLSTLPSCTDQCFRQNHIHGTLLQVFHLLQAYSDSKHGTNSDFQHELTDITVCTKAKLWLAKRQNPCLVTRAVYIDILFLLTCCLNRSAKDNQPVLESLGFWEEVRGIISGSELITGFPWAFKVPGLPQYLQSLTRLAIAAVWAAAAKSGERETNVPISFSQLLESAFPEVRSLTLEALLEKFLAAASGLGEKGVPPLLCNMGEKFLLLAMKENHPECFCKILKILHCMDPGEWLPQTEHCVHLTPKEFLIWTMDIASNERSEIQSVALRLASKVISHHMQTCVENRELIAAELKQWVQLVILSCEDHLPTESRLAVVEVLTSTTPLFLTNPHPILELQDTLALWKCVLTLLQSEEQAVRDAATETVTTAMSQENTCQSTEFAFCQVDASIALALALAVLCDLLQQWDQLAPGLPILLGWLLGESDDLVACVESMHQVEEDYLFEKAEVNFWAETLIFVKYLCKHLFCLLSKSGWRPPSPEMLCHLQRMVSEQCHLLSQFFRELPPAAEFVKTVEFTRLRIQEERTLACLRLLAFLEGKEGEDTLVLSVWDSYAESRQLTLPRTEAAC
# Sequence of UniProt Q15005 (Q15005 whole entry, looked up): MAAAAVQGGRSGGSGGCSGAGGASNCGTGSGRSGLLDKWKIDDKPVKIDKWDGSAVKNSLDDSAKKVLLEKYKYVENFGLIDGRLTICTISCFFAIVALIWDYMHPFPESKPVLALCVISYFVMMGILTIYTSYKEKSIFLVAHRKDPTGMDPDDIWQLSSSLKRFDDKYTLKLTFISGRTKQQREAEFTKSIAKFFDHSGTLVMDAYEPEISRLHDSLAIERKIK
Target,log2 fold change (IRAK-1-4 Inhibitor I),log2 fold change (ibrutinib),log2 fold change [1],log2 fold change (ralimetinib),log2 fold change [2],log2 fold change [3],log2 fold change [4],log2 fold change (pinometostat),log2 fold change [5],log2 fold change [6],log2 fold change [7],log2 fold change [8],log2 fold change [9],log2 fold change [10],log2 fold change (Nexturastat A),log2 fold change (vemurafenib),log2 fold change [11],log2 fold change [12],log2 fold change (givinostat),log2 fold change (barasertib)
SLK isoform 2 (UniProt Q9H2G2),-0.008 (inactive),-0.123 (inactive),0.04 (inactive),0.005 (inactive),-0.216 (inactive),0.002 (inactive),0.022 (inactive),0.022 (inactive),-0.025 (inactive),0.073 (inactive),-0.078 (inactive),-0.07 (inactive),0.051 (inactive),0.02 (inactive),-0.007 (inactive),0.03 (inactive),0.092 (inactive),0.026 (inactive),0 (inactive),0.047 (inactive)
THADA (UniProt Q6YHU6),0.007 (inactive),-0.026 (inactive),-0.062 (inactive),0.053 (inactive),-0.166 (inactive),-0.225 (inactive),-0.071 (inactive),0.016 (inactive),-0.05 (inactive),-0.047 (inactive),0.03 (inactive),-0.038 (inactive),0.019 (inactive),-0.01 (inactive),-0.021 (inactive),0.038 (inactive),0.06 (inactive),0.039 (inactive),-0.006 (inactive),0.07 (inactive)
TM9SF2 (UniProt Q99805),0.06 (inactive),0.01 (inactive),-0.04 (inactive),-0.049 (inactive),0.021 (inactive),-0.436 (active),-0.012 (inactive),-0.003 (inactive),0.008 (inactive),0.027 (inactive),0.056 (inactive),-0.009 (inactive),-0.005 (inactive),-0.001 (inactive),-0.039 (inactive),-0.03 (inactive),0.018 (inactive),-0.004 (inactive),-0.019 (inactive),0.035 (inactive)
SP100 isoform 4 (UniProt P23497),0.006 (inactive),-0.012 (inactive),0.074 (inactive),0.019 (inactive),0.011 (inactive),-0.015 (inactive),-0.07 (inactive),-0.035 (inactive),0.029 (inactive),-0.1 (inactive),0.02 (inactive),-0.004 (inactive),0.072 (inactive),-0.008 (inactive),-0.119 (inactive),-0.019 (inactive),0.159 (inactive),0 (inactive),-0.005 (inactive),0.003 (inactive)
STIM1 (UniProt Q13586),0.006 (inactive),0.007 (inactive),-0.06 (inactive),-0.036 (inactive),-0.067 (inactive),-0.33 (active),0.034 (inactive),-0.011 (inactive),0.006 (inactive),0.067 (inactive),0.014 (inactive),0.003 (inactive),0.028 (inactive),0.045 (inactive),-0.066 (inactive),-0.006 (inactive),0.034 (inactive),-0.015 (inactive),0.009 (inactive),0.008 (inactive)
SPCS2 (UniProt Q15005),-0.014 (inactive),-0.037 (inactive),-0.039 (inactive),-0.047 (inactive),-0.016 (inactive),-0.01 (inactive),-0.058 (inactive),-0.062 (inactive),-0.033 (inactive),0.002 (inactive),0.011 (inactive),0.004 (inactive),0 (inactive),0.3 (inactive),-0.052 (inactive),0.075 (inactive),0.058 (inactive),-0.011 (inactive),-0.009 (inactive),0.025 (inactive)
SURF1 (UniProt Q15526),0.021 (inactive),-0.028 (inactive),0.051 (inactive),-0.04 (inactive),0.036 (inactive),-0.172 (inactive),0.028 (inactive),-0.044 (inactive),0.022 (inactive),0.098 (inactive),0.045 (inactive),-0.008 (inactive),-0.019 (inactive),0.087 (inactive),-0.033 (inactive),0.042 (inactive),0.124 (inactive),-0.01 (inactive),-0.01 (inactive),0.027 (inactive)
SLC25A36 (UniProt Q96CQ1),0.048 (inactive),0.066 (inactive),0.029 (inactive),0.019 (inactive),-0.167 (inactive),-0.03 (inactive),0.007 (inactive),0.01 (inactive),0.108 (inactive),0.012 (inactive),0.044 (inactive),0.008 (inactive),-0.172 (inactive),-0.048 (inactive),0.016 (inactive),-0.297 (active),0.016 (inactive),-0.067 (inactive),0.115 (inactive),-0.011 (inactive)
STAT6 (UniProt P42226),-0.145 (inactive),0.031 (inactive),-0.222 (inactive),0.054 (inactive),-0.128 (inactive),-0.058 (inactive),0.007 (inactive),0.11 (inactive),0.125 (inactive),-0.048 (inactive),-0.092 (inactive),-0.111 (inactive),0.053 (inactive),0.015 (inactive),0.044 (inactive),0.058 (inactive),0.082 (inactive),-0.012 (inactive),0.078 (inactive),0.001 (inactive)

# Reference: the supplement of paper PMC10849652
